Data on nine molecules can be found in PubChem BioAssay (NCI).

Compounds without any hit were thinned out: in the full panel of roughly 79,000, 15% have a hit. A number with no mark means an inactive call. The source made the active and inactive calls. Rule as the data show it: active = growth inhibition above about 70%; inactive = the rest.

Assay [1] can be described thus: NCI Yeast Anticancer Drug Screen. Data for the rad50 strain (AID 155).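 Also: 0% = growth of vehicle-only cultures of the same strain.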 The following applies: S. cerevisiae rad50 strain growth inhibition, active compounds read high. The essentials:
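Inhibition values express reduced yeast growth in compound-treated cultures relative to vehicle-treated controls.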

A short description of assay [2]: NCI Yeast Anticancer Drug Screen. Data for the mec2-1 strain (AID 157). The settings on record: S. cerevisiae mec2-1 strain, active compounds read high. The essentials: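 Test agents were screened against the mec2-1 yeast strain, with defined DNA repair or cell cycle alteration. Growth was scored as inhibition against vehicle-only controls.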
A short description of assay [3]: NCI Yeast Anticancer Drug Screen. Data for the sgs1 mgt1 strain (AID 161).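 Also: 0% = growth of cultures given vehicle only.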 The following applies: S. cerevisiae sgs1 mgt1 strain, active compounds read high. The essentials: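 Test agents were incubated with a DNA-repair-mutant yeast strain. Growth was then read and compared against vehicle-treated controls.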
Assay [4] can be described thus: NCI Yeast Anticancer Drug Screen. Data for the cln2 rad14 strain (AID 165).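 Also: 0% = growth equal to vehicle treated cultures.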 The following applies: S. cerevisiae cln2 rad14 strain, active compounds read high. The method, boiled down: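 Growth of compound-exposed yeast (cln2 rad14 genotype) measured and expressed as inhibition relative to vehicle.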
Assay [5] in a line: NCI Yeast Anticancer Drug Screen. Data for the bub3 strain (AID 167). The following applies: S. cerevisiae bub3 mutant strain, active compounds read high. The method, boiled down:
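Steps: expose the mutant yeast strain to compound; grow alongside vehicle-treated cultures; measure growth; express inhibition against the vehicle cultures.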

A short description of assay [6]: NCI Yeast Anticancer Drug Screen. Data for the mlh1 rad18 strain (AID 175). The settings on record: S. cerevisiae mlh1 rad18 strain growth inhibition, active compounds read high. The essentials: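 In this whole-cell yeast screen, a strain with altered DNA damage repair is challenged with compound, and its growth is measured against matched vehicle-treated controls.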
Setting [7] is: at 5.0 µM (retest, dose inferred, filed as 0.5).
The mark [8] stands for this setting: at 50.0 µM (retest, dose inferred, filed as 5.0).

Turning to `O=C1/C(=C/c2ccc(Cl)cc2)CCC/C1=C\c1ccc(O)c(CN2CCCCC2)c1`, the growth inhibition is 31% in assay [1] (setting [7]); 52% in assay [1] (setting [8]); 2.4% in assay [1] (at 50.0 µM); 2% in assay [2] (setting [7]); 17% in assay [2] (setting [8]); 1.75% in assay [2] (at 50.0 µM). For the same molecule, the growth inhibition in assay [3] (setting [7]) was 7%; in assay [3] (setting [8]), 20%; in assay [3] (at 50.0 µM), 69%; in assay [4] (setting [7]) it was 7%; in assay [4] (setting [8]), 24%; in assay [4] (at 50.0 µM), 51.9%. Also, the growth inhibition was -48% in assay [5] (setting [7]); 17% in assay [5] (setting [8]); 72.3% (active) in assay [5] (at 50.0 µM); 16% in assay [6] (setting [7]); 20% in assay [6] (setting [8]); 90.6% (active) in assay [6] (at 50.0 µM).

For `CN1C(=O)C(C2C(=O)N(C)C(=O)N(C)C2=O)C(=O)N(C)C1=O`, the growth inhibition in assay [1] (setting [7]) was 13%; in assay [1] (setting [8]), -3%; in assay [1] (at 50.0 µM), 2.95%; in assay [2] (setting [7]), 2%; in assay [2] (setting [8]) it was 0%; in assay [2] (at 50.0 µM) it was 0.9%. For the same molecule, the growth inhibition in assay [3] (setting [7]) is 0%; in assay [3] (setting [8]) it was -11%; in assay [3] (at 50.0 µM), 12.2%; in assay [4] (setting [7]), 2%; in assay [4] (setting [8]), 4%; in assay [4] (at 50.0 µM), 39.4%. In addition, the growth inhibition in assay [5] (setting [7]) is 0%; in assay [5] (setting [8]) it was -2%; in assay [5] (at 50.0 µM), -2.2%; in assay [6] (setting [7]), 1%; in assay [6] (setting [8]), -2%; in assay [6] (at 50.0 µM), 8.55%.

For the molecule `Clc1ccc(CN2COc3c(cc(Cl)c4cccnc34)C2)cc1`, the growth inhibition in assay [1] (setting [7]) is 4%; in assay [1] (setting [8]), 71% (active); in assay [1] (at 50.0 µM), 7.5%; in assay [2] (setting [7]), 1%; in assay [2] (setting [8]) it was 56%; in assay [2] (at 50.0 µM), 63.3%. For the same molecule, the growth inhibition in assay [3] (setting [7]) is 1%; in assay [3] (setting [8]), 99% (active); in assay [3] (at 50.0 µM), 16.5%; in assay [4] (setting [7]) it was 1%; in assay [4] (setting [8]) it was 99% (active); in assay [4] (at 50.0 µM) it was 98.8% (active). Further, the growth inhibition in assay [5] (setting [7]) was -6%; in assay [5] (setting [8]), 55%; in assay [5] (at 50.0 µM), 99.2% (active); in assay [6] (setting [7]) it was -7%; in assay [6] (setting [8]), 99% (active); in assay [6] (at 50.0 µM) it was 24.1%.

As for `O=C(/C(O)=C(\O)C(=O)N(C1CCCCC1)C1CCCCC1)N(C1CCCCC1)C1CCCCC1`, the growth inhibition in assay [1] (setting [7]) is 25%; in assay [1] (setting [8]), 93% (active); in assay [1] (at 50.0 µM) it was 96.9% (active); in assay [2] (setting [7]), -2%; in assay [2] (setting [8]) it was 89% (active); in assay [2] (at 50.0 µM), 98.2% (active). For the same molecule, the growth inhibition in assay [3] (setting [7]) was 20%; in assay [3] (setting [8]), 87% (active); in assay [3] (at 50.0 µM) it was 96.8% (active); in assay [4] (setting [7]), -4%; in assay [4] (setting [8]), 66%; in assay [4] (at 50.0 µM), 79.7% (active). Also, the growth inhibition in assay [5] (setting [7]) is 4%; in assay [5] (setting [8]) it was 95% (active); in assay [5] (at 50.0 µM) it was 95.5% (active); in assay [6] (setting [7]) it was 14%; in assay [6] (setting [8]) it was 86% (active); in assay [6] (at 50.0 µM), 97.8% (active).

Take `O=C(c1ccccc1)C(Br)C(Br)c1ccc(Cl)c(Cl)c1` (configuration not stated): the growth inhibition was 67% in assay [1] (setting [7]); 96% (active) in assay [1] (setting [8]); -8.65% in assay [1] (at 50.0 µM); 69% in assay [2] (setting [7]); 98% (active) in assay [2] (setting [8]); 24.3% in assay [2] (at 50.0 µM). Further, the growth inhibition in assay [3] (setting [7]) was 92% (active); in assay [3] (setting [8]) it was 97% (active); in assay [3] (at 50.0 µM) it was 60.1%; in assay [4] (setting [7]), 39%; in assay [4] (setting [8]) it was 97% (active); in assay [4] (at 50.0 µM), -16.2%. The growth inhibition is 87% (active) in assay [5] (setting [7]); 98% (active) in assay [5] (setting [8]); 13.1% in assay [5] (at 50.0 µM); 73% (active) in assay [6] (setting [7]); 97% (active) in assay [6] (setting [8]); 77.8% (active) in assay [6] (at 50.0 µM).

Regarding `CC(C)=CCC(CC=C(C)C)c1ccncc1` (tested in a mixture with another compound), the growth inhibition was 16% in assay [1] (setting [7]); 99% (active) in assay [1] (setting [8]); 99.2% (active) in assay [1] (at 50.0 µM); 15% in assay [2] (setting [7]); 99% (active) in assay [2] (setting [8]); 99.5% (active) in assay [2] (at 50.0 µM). Moreover, the growth inhibition in assay [3] (setting [7]) is -92%; in assay [3] (setting [8]), 100% (active); in assay [3] (at 50.0 µM) it was 99.5% (active); in assay [4] (setting [7]) it was 5%; in assay [4] (setting [8]), 98% (active); in assay [4] (at 50.0 µM), 99.4% (active). Moreover, the growth inhibition in assay [5] (setting [7]) was 21%; in assay [5] (setting [8]), 99% (active); in assay [5] (at 50.0 µM), 98.8% (active); in assay [6] (setting [7]), 49%; in assay [6] (setting [8]), 99% (active); in assay [6] (at 50.0 µM), 99.5% (active).

Consider `O=C1C(c2ccccc2)CS(=O)(=O)CC1c1ccccc1` (configuration not stated), for which the growth inhibition in assay [1] (setting [7]) is -10%; in assay [1] (setting [8]), 0%; in assay [1] (at 50.0 µM), 14%; in assay [2] (setting [7]), -8%; in assay [2] (setting [8]) it was 7%; in assay [2] (at 50.0 µM) it was 2.85%. The growth inhibition is 5% in assay [3] (setting [7]); 7% in assay [3] (setting [8]); 57.1% in assay [3] (at 50.0 µM); 3% in assay [4] (setting [7]); -4% in assay [4] (setting [8]); 7% in assay [4] (at 50.0 µM). Besides, the growth inhibition is -3% in assay [5] (setting [7]); -12% in assay [5] (setting [8]); -7.65% in assay [5] (at 50.0 µM); 13% in assay [6] (setting [7]); 9% in assay [6] (setting [8]); 12.6% in assay [6] (at 50.0 µM).

Turning to `CN(C)CCCCN1c2ccccc2Sc2ccc(C(=O)c3ccccc3)cc21`, the growth inhibition in assay [1] (setting [7]) is 0%; in assay [1] (setting [8]) it was 65%; in assay [1] (at 50.0 µM) it was 99.8% (active); in assay [2] (setting [7]), -2%; in assay [2] (setting [8]), 81% (active); in assay [2] (at 50.0 µM) it was 99.8% (active). The growth inhibition is 3% in assay [3] (setting [7]); 79% (active) in assay [3] (setting [8]); 99.8% (active) in assay [3] (at 50.0 µM); 2% in assay [4] (setting [7]); 70% (active) in assay [4] (setting [8]); 99.3% (active) in assay [4] (at 50.0 µM). In addition, the growth inhibition in assay [5] (setting [7]) was 4%; in assay [5] (setting [8]) it was 77% (active); in assay [5] (at 50.0 µM), 99.7% (active); in assay [6] (setting [7]), 0%; in assay [6] (setting [8]) it was 82% (active); in assay [6] (at 50.0 µM), 99.6% (active).

Turning to `O=C(O)c1cc(-c2ccc3c(c2)Nc2ccccc2S3)nc2ccc(F)cc12`, the growth inhibition is 16% in assay [1] (setting [7]); 98% (active) in assay [1] (setting [8]); 99% (active) in assay [1] (at 50.0 µM); -40% in assay [2] (setting [7]); 98% (active) in assay [2] (setting [8]); 99.1% (active) in assay [2] (at 50.0 µM). The growth inhibition in assay [3] (setting [7]) is 12%; in assay [3] (setting [8]), 99% (active); in assay [3] (at 50.0 µM), 98.8% (active); in assay [4] (setting [7]) it was 22%; in assay [4] (setting [8]) it was 97% (active); in assay [4] (at 50.0 µM), 98.7% (active). The growth inhibition is 33% in assay [5] (setting [7]); 97% (active) in assay [5] (setting [8]); 98% (active) in assay [5] (at 50.0 µM); 18% in assay [6] (setting [7]); 96% (active) in assay [6] (setting [8]); 98.7% (active) in assay [6] (at 50.0 µM).
